# From the supplement of paper PMC11001985
# Unmarked numbers belong to inactive results.
# Target: TTYH3 (lysine site: K340) (UniProt Q9C0H2)
# Assay: lysine labeling ratio R10:1 (500 µM / 50 µM probe), SILAC-ABPP in living cells; higher = lower intrinsic lysine reactivity toward the probe, active = 2 or less
# Conditions: HeLa; probe concentrations 500 vs 50 µM
# Method: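 Living HeLa cells (SILAC light/heavy) in PBS at room temperature were labeled with 50 µM versus 500 µM of the lysine-reactive, reductant-cleavable probe OPA-S-S-alkyne (SILAC labeling time not stated). Probe-modified peptides were CuAAC-biotinylated, captured on neutravidin and eluted with DTT/IAA, then quantified by LC-MS/MS. R = median peptide ratio per lysine (500/50 µM), combined over 3 forward and 3 reverse SILAC replicates. Ratios are capped at 20; R < 2 = hyper-reactive.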
# TTYH3 (lysine site: K340), sequence (Q9C0H2 whole entry): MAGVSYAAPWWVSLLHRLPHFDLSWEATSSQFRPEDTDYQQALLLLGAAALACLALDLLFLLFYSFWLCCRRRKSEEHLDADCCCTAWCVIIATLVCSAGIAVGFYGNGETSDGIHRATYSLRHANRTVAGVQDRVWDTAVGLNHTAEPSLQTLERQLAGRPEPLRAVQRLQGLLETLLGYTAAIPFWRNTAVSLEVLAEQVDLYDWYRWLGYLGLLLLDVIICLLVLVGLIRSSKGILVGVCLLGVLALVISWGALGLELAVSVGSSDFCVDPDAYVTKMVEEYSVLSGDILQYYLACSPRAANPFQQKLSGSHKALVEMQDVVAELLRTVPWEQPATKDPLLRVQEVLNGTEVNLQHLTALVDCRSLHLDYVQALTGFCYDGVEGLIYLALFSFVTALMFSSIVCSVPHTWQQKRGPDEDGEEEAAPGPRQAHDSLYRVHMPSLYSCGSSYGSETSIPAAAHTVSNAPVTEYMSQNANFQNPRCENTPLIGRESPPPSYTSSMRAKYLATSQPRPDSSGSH
row,SMILES,lysine labeling ratio R10:1
1,C#CCNC(=O)CCSSCCC(=O)NCCc1ccc(C=O)c(C=O)c1,2.27
